Experiment [1] can be described thus: qHTS of pediatric cancer cell lines to identify multiple opportunities for drug repurposing: Primary screen for SK-N-MC cells (AID 1347093). Further: potency means the concentration at half of the fitted maximal effect. In short, it runs like this: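 Metabolically active cells were quantified by ATP-dependent luminescence (CellTiter-Glo, 15 min at room temperature) following 48 h treatment. Cells had been plated at 500-1,000 per well and settled for 5 h beforehand.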

The nature of experiment [2]: qHTS of pediatric cancer cell lines to identify multiple opportunities for drug repurposing: Primary screen for BT-37 cells (AID 1347094). Further: potency means the concentration at half of the fitted maximal effect. In short, it runs like this: (§1)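 Quantitative HTS format: each compound titrated (MIPE 11 points from 0.78 nM, NPC 8 points from 0.59 nM) onto cells plated 5 hours earlier. After 48 h at 37 degrees C, CellTiter-Glo luminescence was recorded.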

Experiment [3] in a line: qHTS of pediatric cancer cell lines to identify multiple opportunities for drug repurposing: Primary screen for Saos-2 cells (AID 1347097). Further: nearly all actives have a fitted effect of over 40% in size. Further: potency means the concentration at half of the fitted maximal effect. In short, it runs like this: as §1
Experiment [4] is described as follows: qHTS of pediatric cancer cell lines to identify multiple opportunities for drug repurposing: Primary screen for SK-N-SH cells (AID 1347098). Further: nearly all actives have a fitted effect of over 65% in size. Further: potency means the concentration at half of the fitted maximal effect. In short, it runs like this: (§2)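 Cells (500-1,000/well) rested 5 h, then received compounds for 48 h; metabolically active cells were measured by CellTiter-Glo luminescence. Final concentrations spanned up to 46 µM (MIPE, 11-point) or 0.59 nM-46 µM (NPC, 8-point) in primary screens, 11-point in follow-ups.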

The nature of experiment [5]: qHTS of pediatric cancer cell lines to identify multiple opportunities for drug repurposing: Primary screen for NB1643 cells (AID 1347099). Further: nearly all actives have a fitted effect of over 50% in size. Further: potency means the concentration at half of the fitted maximal effect. In short, it runs like this: as §1
The nature of experiment [6]: qHTS of pediatric cancer cell lines to identify multiple opportunities for drug repurposing: Primary screen for LAN-5 cells (AID 1347100). Further: potency means the concentration at half of the fitted maximal effect. The method in brief:
(§3)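 Cells (500-1,000/well) in growth media were settled 5 h at 37 degrees C, then given compounds for 48 h. Viability was read as CellTiter-Glo luminescence. Primary runs used MIPE at 11 points (0.78 nM-46 µM) and NPC at 8 points (0.59 nM-46 µM); follow-ups used 11 points.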

Experiment [7] in a line: qHTS of pediatric cancer cell lines to identify multiple opportunities for drug repurposing: Primary screen for BT-12 cells (AID 1347101). Further: nearly all actives have a fitted effect of over 25% in size. Further: potency means the concentration at half of the fitted maximal effect. In short, it runs like this: as §2
Experiment [8] can be described thus: qHTS of pediatric cancer cell lines to identify multiple opportunities for drug repurposing: Primary screen for Rh18 cells (AID 1347102). Further: nearly all actives have a fitted effect of over 65% in size. In short, it runs like this: as §3
Experiment [9] is described as follows: qHTS of pediatric cancer cell lines to identify multiple opportunities for drug repurposing: Primary screen for U-2 OS cells (AID 1347096). Further: nearly all actives have a fitted effect of over 50% in size. The method in brief: as §3
Experiment [10] can be described thus: qHTS of pediatric cancer cell lines to identify multiple opportunities for drug repurposing: Primary screen for NB-EBc1 cells (AID 1347095). Further: potency means the concentration at half of the fitted maximal effect. In short, it runs like this:
as §1

Records with an inconclusive call do not appear. Active and inactive are the calls of the source. The call rests on the fitted dose curve; in most records, active means well fitted curve in the direction sought with a large enough effect; inconclusive means small, poorly fitted or top-dose-only effect, or another doubt; inactive means no such curve, though single readings can be large; an effect the other way counts as inactive or inconclusive.

As for `Cc1c(F)cc2c(=O)c(C(=O)O)cn3c2c1CCC3C` (configuration not stated), the Potency entry in [1], in experiment [2], in [3], in experiment [4], in experiment [5] and in experiment [6] was “inactive” in each case. For the same compound, the Potency result in experiment [7] and in experiment [8] was “inactive” in each case.
Consider `O=C(O)Cc1ccccc1Oc1ccc(Cl)cc1Cl`, for which the Potency result in experiment [1], in [2], in experiment [9], in experiment [3], in experiment [5] and in [6] was “inactive” in each case. The Potency entry in [8] is “inactive”.
Take `O=C1NC2CCCCN2C12CCN(CCCN1c3ccccc3CCc3ccc(Cl)cc31)CC2` (configuration not stated): the Potency in experiment [1] is 16.8 µM (active); in [2], 30.9 µM (active); in experiment [3] it was 23.7 µM (active); in experiment [4], 27.3 µM (active); in [7], 15.5 µM (active).
`CCOC(=O)Oc1ccc(CCNC(=O)[C@H](CCSC)NC(C)=O)cc1OC(=O)OCC`: the Potency result in experiment [1], in experiment [2], in [3], in experiment [4], in experiment [5] and in experiment [6] was “inactive” in each case. In addition, the Potency result in experiment [7] and in experiment [8] was “inactive” in each case.
Consider `O=C(CCOCCOCCOCCOCCC(=O)Nc1c(I)cc(I)c(C(=O)O)c1I)Nc1c(I)cc(I)c(C(=O)O)c1I`, for which the Potency result in experiment [1], in experiment [2], in experiment [3], in [4], in experiment [5] and in [6] was “inactive” each time. Moreover, in experiment [8], the Potency entry is “inactive”.
With `O=C1CC2(CCCC2)CC(=O)N1`, the Potency result in experiment [1], in [10], in experiment [9], in experiment [3], in experiment [4] and in experiment [5] was “inactive” throughout. For the same compound, the Potency entry in experiment [7] and in [8] was “inactive” throughout.
As to `NC(=O)NS(=O)(=O)c1ccc(Cl)cc1`, the Potency entry in experiment [1], in experiment [10], in experiment [9], in experiment [3], in [4] and in experiment [5] was “inactive” throughout. Also, the Potency entry in [6], in experiment [7] and in experiment [8] was “inactive” in each case.
Take `O=C1CC[C@H](C(=O)N2CCCCC2)N1`: the Potency result in [1], in [2], in [3], in experiment [4], in experiment [5] and in experiment [6] was “inactive” each time. Further, the Potency result in [8] is “inactive”.
For `O=C1c2ccccc2CCc2ccccc21`, the Potency result in experiment [1], in experiment [10], in [9], in [3], in [4] and in [5] was “inactive” throughout. Moreover, the Potency result in experiment [6], in [7] and in [8] was “inactive” in each case.
For `Nc1ncnc2nc[nH]c12`, the Potency result in experiment [1], in experiment [10], in [9], in experiment [4], in experiment [5] and in experiment [6] was “inactive” throughout. The Potency entry in [7] and in [8] was “inactive” throughout.
As for `COc1ccc(-n2nc(CCC(=O)N(C)O)cc2-c2ccc(Cl)cc2)cc1`, the Potency was 23.7 µM (active) in [1] and 21.1 µM (active) in [10]. The Potency entry in experiment [9] and in experiment [8] was “inactive” in each case.
Consider `CC(C)(C)c1cc(C=O)cc(C(C)(C)C)c1O`, for which the Potency entry in experiment [1], in [10], in [9], in [4], in experiment [5] and in experiment [6] was “inactive” throughout. In addition, the Potency entry in experiment [7] and in experiment [8] was “inactive” in each case.
Turning to `CC[C@@H]([C@H](C)O)n1ncn(-c2ccc(N3CCN(c4ccc(OC[C@@H]5CO[C@@](Cn6cncn6)(c6ccc(F)cc6F)C5)cc4)CC3)cc2)c1=O`, the Potency was 11.9 µM (active) in [1] and 21.1 µM (active) in experiment [10]. Besides, the Potency entry in experiment [4] and in experiment [8] was “inactive” throughout.
On to `C#CC(C)(CC)OC(=O)c1ccccc1C(=O)O` (configuration not stated), for which the Potency entry in [1], in experiment [10], in experiment [9], in [3], in experiment [5] and in experiment [6] was “inactive” in each case. For the same compound, the Potency entry in [8] was “inactive”.
Turning to `C[C@H](N)C(=O)N[C@@H](C)C(=O)NC1[C@H]2CN(c3nc4c(cc3F)c(=O)c(C(=O)O)cn4-c3ccc(F)cc3F)C[C@@H]12` (some centres not stated), the Potency result in experiment [1], in experiment [10], in [9], in experiment [3] and in experiment [8] was “inactive” throughout.
Consider `OCCOCCN1CCN(C(c2ccccc2)c2ccc(Cl)cc2)CC1` (configuration not stated), for which the Potency entry in experiment [2], in experiment [10], in experiment [9], in [3], in experiment [4] and in experiment [5] was “inactive” each time. Also, the Potency result in experiment [6], in experiment [7] and in [8] was “inactive” each time.
For `CC(=O)O[C@@H]1C(=O)O[C@@H]2[C@H]1OC(=O)[C@@H]2OC(C)=O`, the Potency in experiment [1] is 3.76 µM (active). The Potency result in experiment [10], in [3], in experiment [4], in [7] and in [8] was “inactive” throughout.
Regarding `N#C/C(=C1/SC[C@@H](c2ccc(Cl)cc2Cl)S1)n1ccnc1`, the Potency in experiment [1] was 11.9 µM (active). The Potency result in experiment [9] and in experiment [8] was “inactive” throughout.
For `O=C(Nc1ccc(Cl)cc1)Nc1ccc(Cl)c(Cl)c1`, the Potency in experiment [1] was 18.8 µM (active); in [10], 23.7 µM (active); in [4], 12.2 µM (active).
For the compound `Nc1ccc([N+](=O)[O-])c(C(F)(F)F)c1`, the Potency result in experiment [1], in experiment [10], in experiment [3], in [5], in [7] and in [8] was “inactive” each time.
For the compound `CCN1CCN(c2cc(-c3ccc(F)cc3)c3c(n2)CCCCCC3)CC1`, the Potency entry in [1], in experiment [10], in experiment [9], in [4], in [5] and in [7] was “inactive” throughout. The Potency result in experiment [8] is “inactive”.
Take `O=C1NCCN1CCN1CCC(c2cn(-c3ccc(F)cc3)c3ccc(Cl)cc23)CC1`: the Potency in experiment [1] is 6.68 µM (active); in [10], 21.1 µM (active); in experiment [3], 21.1 µM (active); in [4], 21.7 µM (active); in experiment [6], 8.41 µM (active); in experiment [7], 8.71 µM (active).
`CN(C)CCOC1=Cc2ccccc2Sc2ccc(Cl)cc21`: the Potency entry in experiment [1], in experiment [10], in experiment [9], in experiment [6] and in [8] was “inactive” in each case.
`CCOC(=O)Cn1cccc1-c1nc(-c2ccc(OC)cc2)c(-c2ccc(OC)cc2)s1`: the Potency entry in [1], in [9], in experiment [3], in experiment [4], in experiment [5] and in experiment [6] was “inactive” in each case. The Potency result in experiment [7] and in experiment [8] was “inactive” throughout.
For `CCC1=C[C@@H]2CN(C1)Cc1c([nH]c3ccccc13)[C@@](C(=O)OC)(c1cc3c(cc1OC)N(C)[C@H]1[C@@](O)(C(=O)OC)[C@H](OC(C)=O)[C@]4(CC)C=CCN5CC[C@]31[C@@H]54)C2`, the Potency in experiment [1] was 0.0168 µM (active); in [10], 0.0335 µM (active); in experiment [5], 2.66 µM (active); in [6] it was 0.0084 µM (active); in experiment [7] it was 0.0347 µM (active).

These data come from PubChem BioAssay (NCATS).
